Experimental findings from PubChem BioAssay AID504577 (NMMLSC, 2011) are described below.

Screen size: about 350,000 compounds; about 1,300 (0.37%) were called active. This excerpt belongs to a sample that is enriched for actives. Values without a mark were called inactive. No stated cut-off is given here; in the data, active means response mostly above about 7.3% (no sharp cut-off); inactive means mostly below about 5.4%.

The nature of the assay: yeast vacuolar ATPase proton transport modulators – pHLuorin cytosolic pH fluorescence, primary screen (AID 504577). Further: actives read high. Particulars: S. cerevisiae, at 10 µM, hits give high values.
For `Cc1ccccc1CS(=O)(=O)CC1(O)CCN(C(=O)c2cccc(C(F)(F)F)c2)CC1`, the response was -0.64%.

With `COc1cccc(OC)c1C(=O)N1CCN(Cc2ccccc2F)CC1`, the response is 0.6%.

In the case of `CCOC(=O)c1c(-c2ccc(-c3ccccc3)cc2)csc1NC(=O)CCC(=O)O`, the response is -1.32%.

Regarding `OC(COc1cccc2ccccc12)CN1CCN(c2ccccn2)CC1` (configuration not stated), the response is 16.7% (active).

Regarding `Cc1nc2ccccc2c(=O)n1-c1ccc(F)c(NC(=O)c2cccs2)c1`, the response is -7.41%.

As to `CC1=NN(c2ccc(Cl)c(C(=O)O)c2)C(=O)/C1=C/c1ccc(-c2ccccc2[N+](=O)[O-])o1`, the response was 240% (active).

For the compound `COc1ccc(Cl)cc1N(CC(=O)N1CCCCC1)S(C)(=O)=O`, the response was 0.69%.

For `COc1ccccc1CNC(=O)COC(=O)c1sc(C)nc1C`, the response was 9.53% (active).

On to `O=C1CC(c2ccccc2)C(=O)N1c1cccc(O)c1` (configuration not stated), for which the response is -0.89%.

For the compound `CCN(CC)C(=O)C1=C(C)N(Cc2ccc(OC)cc2)C(=O)C(CC(=O)NCCCCc2ccccc2)C1` (configuration not stated), the response was 2.59%.

Consider `O=C(CSc1nc2ccccc2c(=O)n1CCCO)N1CCc2ccccc21`, for which the response is 1.92%.

For the compound `COC(=O)c1cc(S(=O)(=O)N2CCN(c3cc(C)ccc3C)CC2)c[nH]1`, the response was -1.19%.

As to `CNC(=O)c1csc(-c2ccccc2)n1`, the response was -0.68%.

With `Cc1c(C)c(C)c(S(=O)(=O)N2CCC3(CC2)OCCO3)c(C)c1C`, the response is -4.64%.

Consider `COC(=O)c1ccccc1NC(=O)C1CCN(C(=O)N2CCOc3ccccc32)CC1`, for which the response was 4.95%.

Turning to `Cc1ccc2c(cnn2C(=O)CCC(=O)NC2CCCC2)c1`, the response was 16.8% (active).

As for `CN(C)S(=O)(=O)c1ccc(N2CCCC2=O)c([N+](=O)[O-])c1`, the response was -0.02%.

For the compound `NC(CSC1(c2ccccc2)c2ccccc2-c2ccccc21)C(=O)O` (configuration not stated), the response is -2.21%.

As to `O=C(CSc1nnc(SCc2ccc(Cl)cc2)s1)N/N=C/c1ccccc1Cl`, the response is -0.5%.

Consider `Cc1cc(OC(=O)c2ccc(OC(C)C)cc2)c([N+](=O)[O-])c(=O)[nH]1`, for which the response is 0.32%.

Regarding `O=C(CSc1nnc2ccc(-c3ccncc3)nn12)N1CCCCC1`, the response was 2.79%.

Take `CCOc1nc(OCC)nc(-n2cc(-c3ccccc3)nn2)n1`: the response is 0.96%.

For `O=C(O/N=C(/c1ccccc1)c1ccncc1)c1ccccc1[N+](=O)[O-]`, the response was 11.6% (active).

Turning to `Cc1occc1C(=O)Nc1nnc(C2CCCCC2)s1`, the response is 10% (active).

In the case of `Cc1ccc(S(=O)(=O)N(C)c2ccc(OCC(=O)NC3=NCCS3)cc2)cc1`, the response is -1.26%.

On to `CCN(CC(=O)Nc1c(F)cccc1F)C(=O)c1ccc(-c2ccc(C(C)=O)cc2)o1`, for which the response is 0.89%.

For `COCCNc1nc2nonc2nc1N(C)Cc1ccc(C)cc1`, the response is -1.45%.

For the compound `COc1ccc(CCc2nc(-c3cccs3)no2)cc1`, the response is 1.75%.

As to `CCOc1ccc(-n2c(SCC(=O)Nc3cc(C(=O)O)ccc3Cl)nc3ccccc3c2=O)cc1`, the response was 2.47%.

For the compound `COc1ccc(OCCn2ccnc2C)cc1`, the response was 1.9%.

Take `O=C(COC(=O)CCCNC(=O)c1ccc(Cl)cc1)Nc1cc(Cl)ccc1Cl`: the response was -2.06%.

As for `CCOc1ccc(C(=O)CCC(=O)Nc2ccncc2)cc1`, the response is 1.62%.

For the compound `Cc1cc(C(C)(C)C)cc(S(=O)(=O)Nc2ccc(C(=O)O)cc2)c1C`, the response is -1.72%.

`COc1ccccc1C(=O)N1C(CC(=O)Nc2ccccc2C)C(=O)NC2CCCCC21` (configuration not stated): the response is 9.51%.

In the case of `O=C(O)CC12CC3CC(C1)CC(n1ncc(NCc4ccc(F)cc4)c(Cl)c1=O)(C3)C2`, the response is 1.78%.

Regarding `COc1ccc(N2CCN(C(=O)CNC(=O)c3ccc(C(C)(C)C)cc3)CC2)cc1`, the response is 13.9% (active).

As to `O=C(CNC(=O)c1ccccc1Br)NNC(=O)c1cccs1`, the response was -0.51%.

On to `COc1ccc(N2C(=O)C(CC(=O)Nc3ccccc3)N(Cc3ccc(OC)c(OC)c3)C2=O)cc1` (configuration not stated), for which the response is 0.01%.

`Cc1cc(C)n(CC(=O)Nc2ccc([N+](=O)[O-])cc2)n1`: the response is -0.28%.

Regarding `CCSCc1nc(N)nc(NCCc2ccccc2)n1`, the response was -0.9%.

On to `O=C(NC1CCN(Cc2ccccc2)CC1)c1ccc(Oc2cc(Cl)cc(Cl)c2)o1`, for which the response was 0.98%.

Consider `CC(C)(C)OC(=O)N1CCC(C(=O)NNC(=O)c2ccc(Cl)cc2Cl)CC1`, for which the response was 1.22%.

For the compound `CCCC[C@@H]1CN=C(N)N1CCc1cc(C(F)(F)F)cc(C(F)(F)F)c1`, the response was 14.3% (active).

Take `Cc1cccc2c1cnn2C(=O)CCC(=O)NC1CCCCC1`: the response is -0.13%.

With `O=C1CC(c2ccccc2)C(=O)N2C(=O)CC(c3ccccc3)C(=O)N12` (configuration not stated), the response was -1.7%.

`OCC(O)CN(c1ccccc1)c1ccccc1` (configuration not stated): the response is 1.73%.

As for `c1ccc(-c2nnc3n2NC(c2ccc4c(c2)OCO4)S3)cc1` (configuration not stated), the response is -3.32%.

In the case of `O=C1Oc2ccccc2C(=O)/C1=C/c1ccccc1O`, the response is 15.2% (active).

`COC(=O)C(C)n1cnc2c(nnn2-c2ccc(F)cc2)c1=O` (configuration not stated): the response is 1.53%.

For `O=C1C=C(c2ccc(Cl)cc2)C(=O)N1Nc1ccccc1`, the response was 11.6% (active).

Turning to `Cc1sc2ncnc(N3CCC(C(=O)Nc4nc5ccc(Cl)cc5s4)CC3)c2c1C`, the response was 0.27%.

On to `Cc1cc(=O)[nH]c(SCc2ccc(Cl)cc2)n1`, for which the response was -0.98%.

`COc1ccc(NC(=O)CSc2ncnc3[nH]ncc23)cc1`: the response was 8.67%.

In the case of `Cc1ccc(S(=O)(=O)/N=C(/Nc2ccc3[nH]c(=O)[nH]c3c2)c2ccccc2)cc1`, the response was -2.11%.

As to `O=C(CCn1nnnc1CN1CCOCC1)N1CCC(c2ccccc2Cl)C1` (configuration not stated), the response was 3.42%.

Turning to `CN(C)S(=O)(=O)c1cc(C(=O)Nc2ccn(C)n2)c(Cl)cc1Cl`, the response is -0.21%.

For the compound `Cc1ccnc(SCC(=O)Nc2cccc(S(=O)(=O)N3CCOCC3)c2)n1`, the response is 12.9% (active).

In the case of `O=C(c1cccs1)N1C[C@H](n2cc(C3CC3)nn2)[C@@H](O)C[C@@H]1c1ccccc1`, the response is -2.35%.

Turning to `Nc1cc(N)nc(SCC(=O)Nc2cccc(S(=O)(=O)N3CCCCC3)c2)n1`, the response was 5.46%.

With `C#CCOc1ccccc1/C=C1/C(=O)ON=C1C`, the response was 3.98%.

Regarding `COc1ccc2nc(N3CCN(C(=O)c4ccc([N+](=O)[O-])o4)CC3)sc2c1`, the response was 27.1% (active).

Take `COC(=O)Nc1ccc(S(=O)(=O)N2CCN(CCN3C(=O)C4C5C=CC(C5)C4C3=O)CC2)cc1` (configuration not stated): the response was 1.48%.

As to `C=C(C)CNc1cc(S(=O)(=O)N2CCOCC2)ccc1Oc1ccccc1`, the response is 1.92%.

As for `C[C@@H](O)c1nc2ccccc2n1N`, the response was 0.82%.

With `O=C(OCCN1C(=O)c2ccccc2C1=O)Oc1ccccc1`, the response is -2.47%.

In the case of `COC(=O)Nc1ccc(S(=O)(=O)Nc2cc(OC)nc(OC)n2)cc1`, the response is 4.02%.

Turning to `N/C(=N\OC(=O)c1ccc([N+](=O)[O-])cc1)c1ccccn1`, the response is -2.74%.

On to `COC(=O)c1c(NC(=O)COc2ccc(Cl)cc2Cl)sc2c1CC(C)(C)NC2(C)C`, for which the response is 4.61%.

`COC(=O)C(C)n1cnc2c(nnn2-c2cccc(Cl)c2)c1=O` (configuration not stated): the response was 16.6% (active).

Turning to `C=CC[C@H](CC(=O)NCCO)C(=O)N[C@@H](COC(=O)[C@@H](CC=C)Cc1ccc(F)cc1)Cc1c[nH]c2ccccc12`, the response is 7.71%.

Consider `COc1ccc(NS(=O)(=O)c2ccc(F)cc2F)cn1`, for which the response was -2.01%.

Turning to `Cc1ccc2nc(-c3ccncc3)cc(C(=O)Nc3ccc(OC(F)F)cc3)c2c1`, the response was 11.1% (active).

With `Cc1ccc(C(=O)Nc2nc3ccc(Cl)cc3s2)o1`, the response was 20.1% (active).

For the compound `Brc1cnc(N2CCCC2)nc1N1CCCCC1`, the response was -0.57%.

With `C/C(=C/C(=O)N1CCN(C)CC1)C(=O)O`, the response was -2.99%.

Regarding `NS(=O)(=O)c1ccc(CCNC(=O)c2ccc([N+](=O)[O-])cc2[N+](=O)[O-])cc1`, the response was 0.09%.

On to `CCC(C(=O)OC)n1cnc2scc(-c3ccc(C)cc3)c2c1=O` (configuration not stated), for which the response was -4.95%.

With `CC(=O)c1cccc(NC(=O)C2CCN(C(=O)c3ccccc3Cl)CC2)c1`, the response was -3.34%.

In the case of `Cc1ccc(S(=O)(=O)Nc2ccc3c(c2)C(=O)N([C@H](C)CO)C[C@@H](C)[C@@H](CN(C)C(=O)Nc2cccc4ccccc24)O3)cc1`, the response was -0.92%.

On to `CNC(=O)c1csc(Cc2c(Cl)sc3ccc(Cl)cc23)n1`, for which the response is 12.4% (active).

As to `COc1ccc2nc(N3C(=O)C(O)=C(C(=O)c4ccco4)C3c3ccco3)sc2c1` (configuration not stated), the response is -1.37%.

For the compound `COc1cccc(N2CCN(C(=O)Nc3ccc4c(c3)NC(=O)CO4)CC2)c1`, the response was 0.53%.

Turning to `CCSC1=NCCN1C(=O)c1ccc(S(=O)(=O)N(CC)CC)cc1`, the response was 2.02%.

With `COC(=O)c1ccc(/C=C2/C(=O)Oc3ccccc32)cc1`, the response was -0.46%.

On to `COc1ccc(CC(=O)Nc2c3c(nn2-c2cccc(Cl)c2)CS(=O)C3)cc1` (configuration not stated), for which the response was 5.74%.

In the case of `CCc1ccc(CNC(=O)CCc2nc(-c3cccs3)no2)cc1`, the response was 10.8% (active).

With `Cc1cc(=O)oc2c(C)c(OCC(=O)NCCN3CCOCC3)ccc12`, the response is 1.98%.

Turning to `CC(=O)C1=C(C)NC(=O)NC1c1cc(Br)ccc1OCC#N` (configuration not stated), the response is 1.72%.

`CC(=O)NNC(=O)c1csc(Cc2c(Cl)sc3ccc(Cl)cc23)n1`: the response is -1.89%.

For the compound `OC(COc1ccccc1)CN1CCN(c2cccc(Cl)c2)CC1` (configuration not stated), the response was -2.02%.

For the compound `Cc1cc(=O)[nH]c(SCC(N)=O)c1C#N`, the response is 23.4% (active).

In the case of `Cc1cc(C(F)(F)F)nn1CC(=O)N1CCCC1`, the response was 6.02%.
